Test results from PubChem BioAssay (NCI).
This is part of a sample that, as a whole, favours compounds with a hit. Of some 79,000 tested, about 15% had one in any assay. Values without a mark were called inactive. Active and inactive are the calls of the source. Rule as the data show it: active = growth inhibition above about 70%; inactive = the rest.

Assays:
[1] = NCI Yeast Anticancer Drug Screen. Data for the rad50 strain (AID 155);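 also: 0% = growth of vehicle-only cultures of the same strain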; conditions: S. cerevisiae rad50 strain growth inhibition, stronger effect = higher value
Outline: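 Genetically altered yeast (DNA repair pathway); compound treatment; growth inhibition vs vehicle ctrl.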

[2] = NCI Yeast Anticancer Drug Screen. Data for the mec2-1 strain (AID 157); conditions: S. cerevisiae mec2-1 strain, stronger effect = higher value
Outline: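 Vehicle-treated cultures served as reference for growth inhibition of compound-exposed mec2-1 yeast.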

[3] = NCI Yeast Anticancer Drug Screen. Data for the sgs1 mgt1 strain (AID 161);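 also: 0% = growth of cultures given vehicle only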; conditions: S. cerevisiae sgs1 mgt1 strain, stronger effect = higher value
Outline: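 Mutant yeast exposed to compound; growth scored against vehicle-only wells.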

[4] = NCI Yeast Anticancer Drug Screen. Data for the cln2 rad14 strain (AID 165);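 also: 0% = growth equal to vehicle treated cultures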; conditions: S. cerevisiae cln2 rad14 strain, stronger effect = higher value
Outline: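 Each compound was tested on cln2 rad14 yeast. Inhibition of growth was calculated against vehicle-exposed controls.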

[5] = NCI Yeast Anticancer Drug Screen. Data for the bub3 strain (AID 167); conditions: S. cerevisiae bub3 mutant strain, stronger effect = higher value
Outline: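 Yeast carrying a defined mutation is treated with each compound, and growth is compared with that of vehicle-exposed cells to give inhibition.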

[6] = NCI Yeast Anticancer Drug Screen. Data for the mlh1 rad18 strain (AID 175); conditions: S. cerevisiae mlh1 rad18 strain growth inhibition, stronger effect = higher value
Outline: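 Vehicle-treated cultures served as the reference for growth inhibition in a yeast strain carrying DNA damage repair alterations exposed to each compound.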

[7] = at 5.0 µM (retest, dose inferred, filed as 0.5)
[8] = at 50.0 µM (retest, dose inferred, filed as 5.0)

| SMILES | growth inhibition [1, 7] [%] | growth inhibition [1, 8] | growth inhibition ([1]; at 50.0 µM) | growth inhibition [2, 7] [%] | growth inhibition [2, 8] | growth inhibition ([2]; at 50.0 µM) | growth inhibition [3, 7] [%] | growth inhibition [3, 8] | growth inhibition ([3]; at 50.0 µM) | growth inhibition [4, 7] [%] | growth inhibition [4, 8] | growth inhibition ([4]; at 50.0 µM) | growth inhibition [5, 7] [%] | growth inhibition [5, 8] | growth inhibition ([5]; at 50.0 µM) | growth inhibition [6, 7] [%] | growth inhibition [6, 8] | growth inhibition ([6]; at 50.0 µM) |
| --- | --- | --- | --- | --- | --- | --- | --- | --- | --- | --- | --- | --- | --- | --- | --- | --- | --- | --- |
| CN(C)CCC(=O)/C=C/c1ccccc1 | -2 | 3% | 53% | -1 | 5% | 38% | -3 | 1% | 75.9% (active) | -2 | 1% | 38.1% | -3 | 11% | 61% | -3 | 4% | 63.1% |
| COc1ccc(Cc2ccc(N)cc2)cc1 | -149 | 78% (active) | 92.2% (active) | -52 | 68% | 86.7% (active) | -68 | 85% (active) | 89.5% (active) | -61 | 91% (active) | 87.8% (active) | -66 | 76% (active) | 91.1% (active) | -132 | 86% (active) | 96.8% (active) |
| O=C(C=P(c1ccccc1)(c1ccccc1)c1ccccc1)CC(=S)CC(=O)C=P(c1ccccc1)(c1ccccc1)c1ccccc1 | 31 | 71% (active) | 97.3% (active) | 18 | 69% | 97.8% (active) | 24 | 85% (active) | 97.8% (active) | -3 | 61% | 96.2% (active) | 9 | 88% (active) | 95.9% (active) | 8 | 77% (active) | 95.2% (active) |
| CCC1(C)CCC2(C)C(CCC3C4(C)CCCC32OC4=O)C1 (stereo not given) | 16 | 93% (active) | 97.5% (active) | -2 | 96% (active) | 94.3% (active) | 2 | 97% (active) | 96.8% (active) | -9 | 92% (active) | 91.9% (active) | 15 | 98% (active) | 96.2% (active) | -10 | 92% (active) | 92.2% (active) |
| Cc1ccc2nc(-[n+]3cc4ccccc4cc3C)ccc2c1 | 9 | 99% (active) | 89% (active) | 1 | 100% (active) | 87.6% (active) | 3 | 99% (active) | 89.3% (active) | -1 | 83% (active) | 17.2% | 1 | 100% (active) | 87.7% (active) | 5 | 98% (active) | 87.3% (active) |
| CCCCCCCCCCCCCCCCC1CCc2ccccc21 (stereo not given) | 4 | 4% | 56.8% | -2 | -6% | 64.3% | 11 | 13% | 79.4% (active) | 23 | 28% | 89.8% (active) | 38 | 39% | 75.8% (active) | -2 | 11% | 86% (active) |
| CCC[CH2][Sn]([CH2]CCC)([O]C(=O)c1cccc(F)c1)[O]C(=O)c1cccc(F)c1 | 26 | 26% | 51.5% | -2 | -2% | 33.5% | -1 | -1% | 73.2% (active) | 10 | 10% | 14.9% | -2 | -2% | 49.9% | -1 | -1% | 53% |
| COC(=O)c1cc2c(c(C(=O)OC)c1O)C(=O)C=CC2=O | 2 | 78% (active) | 84.5% (active) | 8 | 95% (active) | 84% (active) | 5 | 80% (active) | 80% (active) | 10 | 95% (active) | 56.3% | -2 | 90% (active) | 69.8% | -28 | 95% (active) | 70.6% (active) |
| O=C(CNC(=O)c1ccccc1)Oc1c(Cl)c(Cl)c(Cl)c(Cl)c1Cl | 12 | 61% | 75% (active) | 42 | 82% (active) | 74.8% (active) | 38 | 89% (active) | 90.8% (active) | 7 | 42% | 65.9% | 1 | 45% | 34% | 50 | 90% (active) | 77.5% (active) |
| CCCN1C(=O)c2ccccc2C1=O | 9 | 2% | 20.4% | 1 | -3% | -6.65% | -3 | 4% | 14.1% | 10 | 2% | 36.6% | 10 | 17% | -0.55% | 4 | 0% | 9.5% |
